60 compounds from PubChem BioAssay AID1259310 (The Scripps Research Institute Molecular Screening Center, 2017) can be followed below.

In all, about 650,000 compounds went through this assay and about 850 (0.13%) were called active. Only a selection was taken, and actives are over-represented in it overall. A number with no mark means an inactive call. Rule as the data show it: active = normalized activity above about 1.9%; inactive = the rest.

Chain of F-box/WD repeat-containing protein 7 (Homo sapiens) (Q969H0 whole entry, looked up): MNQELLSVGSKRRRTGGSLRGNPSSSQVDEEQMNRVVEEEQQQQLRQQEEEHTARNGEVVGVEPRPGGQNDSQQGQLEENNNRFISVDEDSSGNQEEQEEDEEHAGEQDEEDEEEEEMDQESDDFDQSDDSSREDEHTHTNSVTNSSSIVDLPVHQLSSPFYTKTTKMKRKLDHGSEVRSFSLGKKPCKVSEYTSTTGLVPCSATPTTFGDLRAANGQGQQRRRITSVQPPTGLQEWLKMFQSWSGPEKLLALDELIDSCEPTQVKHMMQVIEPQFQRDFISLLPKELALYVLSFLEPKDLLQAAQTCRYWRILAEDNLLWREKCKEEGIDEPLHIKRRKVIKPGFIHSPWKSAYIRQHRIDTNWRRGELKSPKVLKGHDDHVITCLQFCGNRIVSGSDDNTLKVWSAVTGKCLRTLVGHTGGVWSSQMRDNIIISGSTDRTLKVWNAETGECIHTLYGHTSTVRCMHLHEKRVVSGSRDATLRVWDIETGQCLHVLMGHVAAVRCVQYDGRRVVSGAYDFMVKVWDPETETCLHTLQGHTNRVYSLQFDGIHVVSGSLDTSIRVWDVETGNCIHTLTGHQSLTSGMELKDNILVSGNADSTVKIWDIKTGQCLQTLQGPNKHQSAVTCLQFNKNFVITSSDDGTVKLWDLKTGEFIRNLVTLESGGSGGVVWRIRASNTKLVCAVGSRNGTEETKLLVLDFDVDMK

This experiment addresses F-box/WD repeat-containing protein 7 (Homo sapiens) (UniProt Q969H0). Kind of experiment: FBW7 E3 ligase activators, primary screen, biochemical, AlphaScreen, human (AID 1259310).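 Also: purified mutant Fbw7 with reduced substrate affinity.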 The following applies: AlphaScreen FBW7–phospho-cyclin E peptide binding, activator screen; at 26.1 µM; active compounds read high.
As for `CCOC(=O)N1CCC(NC(=O)CC2C(=O)NCCN2Cc2ccoc2)CC1` (stereo not given), the normalized activity (activation) is 0.27%.
As to `Cc1ccc(C)c(C(=O)Nc2ncc(S(=O)(=O)c3ccc([N+](=O)[O-])cc3)s2)c1`, the normalized activity (activation) is -0.16%.
Regarding `CN(C)CCNC(=O)c1ccc(-c2cnc3c(NCc4ccc(F)cc4)nccn23)cc1`, the normalized activity (activation) was -0.01%.
Next, `O=c1[nH]c(N2CCOCC2)nc2c1CN(Cc1ccccc1Cl)CC2`: -0.04%.
Next, `CCOc1ccc2nc(NC(=O)c3cccc(C(=O)OC)n3)sc2c1`: -0.02%; `COc1cc(Nc2nc(-c3c(C)noc3C)nc3c2ncn3-c2ccccc2)cc(OC)c1OC`: 14.2% (active).
With `Cc1ccc2c(c1)N(CC(=O)NC1CC1)C(=O)CO2`, the normalized activity (activation) is -0.26%.
In the case of `COc1cccc(-c2nc(C3CCCN(C(=O)CC(C)CC(=O)O)C3)n3ccccc23)c1` (stereo not given) it was 0.94%.
Turning to `COCCNc1ncc(-c2cccs2)cn1`, the normalized activity (activation) was 0.02%.
Next, `COc1ccc(C(=O)NCCC(=O)NC2CCCC2)cc1OC`: 0.02%; `COc1ccc(NC(=O)c2sc3nc(-c4cccc([N+](=O)[O-])c4)cn3c2C)cc1`: -0.14%.
In the case of `O=C(NCc1nnc2n1CCN(Cc1c(F)cccc1Cl)CC2)c1ccccc1` it was -0.02%.
Next, `COc1cccc(NC(=O)Nc2ccc(-c3cn4c(C)c(C)nnc4n3)cc2)c1`: 1.87% (active).
Consider `CCOC(=O)c1cnc2cc(C(F)(F)F)ccc2c1Nc1ccccc1F`, for which the normalized activity (activation) is -0.08%.
Next, `CCc1c(C)c(C#N)c2nc3ccccc3n2c1-n1ccnc1`: 2.07% (active); `CC(=O)Nc1ccc(C(=O)NNC(=O)C(C)Oc2ccc(Cl)cc2Cl)cc1` (stereo not given): -1.25%.
Next, `C[C@@H](c1ccccc1)n1c(=O)[nH]c2ncc(-c3ccccc3)nc21`: 0.05%.
In the case of `O=C(CSc1ncc(-c2ccccc2)[nH]1)Nc1ccc(Br)cc1` it was -0.02%; in that of `Cc1cccc(OCCC(=O)NNC(=O)Cc2cccn2C)c1`, -0.11%.
For `CCCCNC(=O)CSc1nnc2c(n1)[nH]c1ccccc12`, the normalized activity (activation) was 0.16%.
In the case of `COc1nc(N=C(N)N)nc2c(C)cccc12` it was -0.06%; in that of `CC(C)c1ccc(OCC(=O)N/N=C/c2cccnc2)cc1`, -0.04%; in that of `COc1cc(CNc2nccn3c(-c4ccc(F)cc4)cnc23)cc(OC)c1OC`, 1.85% (active).
Regarding `CCc1nn(CC(=O)NCc2cccs2)c(=O)c2cc3ccsc3n12`, the normalized activity (activation) was -0.13%.
Next, `CC1CCCN(S(=O)(=O)c2ccc3c(c2)OCC(=O)N3)C1` (stereo not given): 0.17%; `CCn1c(N2CCC(C(=O)NC3CCCCC3)CC2)nc2ccccc21`: 0.16%; `Cc1ccccc1CNC(=O)c1ccccc1I`: 0.92%.
In the case of `CCOc1ccc2nc(N3CCC(NCCc4nc(C)c5c(n4)CCC5)CC3)nc(C)c2c1` it was 0.33%; in that of `C#CCN(C)C(=O)c1c(C(F)(F)F)nc2c(OC)cccn12`, 1.94% (active); in that of `O=C(Cc1ccccn1)N1CCCC(c2nc(N3CCOCC3)ncc2-c2ccncc2)C1` (stereo not given), -0.05%.
In the case of `Cc1cccc(NC(=O)c2ccccc2Nc2ccc(S(=O)(=O)C(F)(F)F)cc2[N+](=O)[O-])c1` it was 0.06%.
With `COCCn1nnnc1C(c1cc2ccc(C)cc2[nH]c1=O)N1CCCC1` (stereo not given), the normalized activity (activation) was -0.04%.
With `O=[N+]([O-])c1ccc(S(=O)(=O)NCCc2ccccc2)cc1`, the normalized activity (activation) is 0.18%.
In the case of `O=S(=O)(NC1CCCCC1Sc1ncn[nH]1)c1ccc(Cl)cc1` (stereo not given) it was 0%.
Next, `CC1CC(C)CN(CCS(=O)(=O)c2ccc(Oc3ccc(S(=O)(=O)CCN4CC(C)CC(C)C4)cc3)cc2)C1` (stereo not given): -0.1%; `CC[N+](C)(CC)CCNC(=O)c1c(O)c2c([nH]c1=O)CCCC2`: 2.05% (active); `CCOc1ccc(C(=O)Nc2ccccc2I)cc1[N+](=O)[O-]`: -0.08%.
In the case of `c1cncc(-c2ncc(-c3ccncn3)c(-c3cccnc3)n2)c1` it was 0.02%; in that of `Cc1cc(=O)oc2cc(OCC(=O)N/N=C/c3ccc4c(c3)OCO4)ccc12`, -0.03%.
Regarding `COc1ccc(Cl)cc1C(=O)Nc1cccc(-c2nc3cc(Cl)ccc3o2)c1C`, the normalized activity (activation) is 0.2%.
In the case of `COC(=O)CNC(=O)CNS(=O)(=O)c1ccccc1[N+](=O)[O-]` it was 0.14%.
Next, `CCOC(=O)CC(C(C)C)N(Cc1ccc(F)cc1)C(=S)Nc1cccc(C)c1` (stereo not given): 0.07%; `O=C1NC(=O)C(=Cc2ccc(OC(=O)c3ccc(Cl)c(Cl)c3)cc2)C(=O)N1`: 0.22%; `Cc1c(CCC#N)c(-n2ccnc2)n2c(nc3ccccc32)c1C#N`: -0.21%.
Next, `Cc1cc(NCCN2CCCCCC2)n2c(nc3ccccc32)c1C#N`: 2.12% (active); `CC(C)N(Cc1ccccc1)C(=O)c1cc2c(=O)n3ccccc3nc2n1C`: 0.69%.
As to `O=C1C2C3c4ccccc4C(c4ccccc43)C2C(=O)N1CCCCO` (stereo not given), the normalized activity (activation) was 0.04%.
Next, `CCCCOC(=O)C1=C(C)N(C)C(=O)NC1c1cc(Cl)c(O)c(OC)c1` (stereo not given): -0.11%; `CCOc1ccc2c(=O)c(Oc3ccccc3)c(C(F)(F)F)oc2c1C`: 0.9%; `COc1ccc(NC(=S)C(=O)Nc2ccccc2)cc1`: 0.08%.
Turning to `Cc1ccc(C(=O)NC(C)C(c2cccs2)N2CCN(C)CC2)cc1` (stereo not given), the normalized activity (activation) was -0.03%.
In the case of `Cc1c(C(=O)N2CCCC2)oc2c1-c1nn(CC(=O)N3CCCC3)cc1CC2` it was 8.41% (active).
In the case of `Cc1ccc(-c2nnc3ccc(SCC(N)=O)nn23)cc1` it was 0.47%.
Consider `Cc1ccc(N=c2scc(C)n2CCCO)cc1`, for which the normalized activity (activation) was -0.38%.
For the compound `CCOC(=O)/C(C#N)=C/c1ccc(N2CCCCC2)cc1`, the normalized activity (activation) was 1.85% (active).
In the case of `Cc1cc(C(=O)NCc2nnc3n2CCN(Cc2ccccc2)CC3)c(C)o1` it was -0.06%; in that of `Cc1c(-c2nc3cnccn3c2NCc2ccc(F)cc2)cnn1C`, -0.04%; in that of `COc1ccc(OC)c(NS(=O)(=O)c2ccc(NC(=O)COc3ccccc3)cc2)c1`, -0.06%.
For the compound `Cc1c(Cc2ccccc2)c(N2CCCCC2)n2c(nc3ccccc32)c1C#N`, the normalized activity (activation) is 0.12%.
In the case of `CCCC(c1nnnn1C(C)(C)C)N1CCN(Cc2ccccc2)CC1` (stereo not given) it was 0.01%.
